# This is a sample that favours compounds with a hit; in the whole collection about 7.1% have one here.
# Marburg entry = Marburg virus entry inhibition | Marburg virus pseudotype entry/binding inhibition, cell-based | Potency, µM (series often up to 49.2 µM), for the others: at the top dose activity change, negative = inhibition, hits mostly inhibitors | 6.5% of 18,000 active
# LASV entry inh = inhibitors of Lassa virus binding or entry into cells. Potency, µM (series often up to 49.2 µM), without a hit: at the highest dose activity change, negative = inhibition, actives largely listed as inhibitors. 4.1% of 18,000 active. Lassa virus pseudotyped entry inhibition, cell-based qHTS
# Starred values were filed as active, the others as inactive; ? = inconclusive; . = not tested or not shown; ! = not confirmed by another sample; [ ] = remark or other dose. The call rests on the fitted dose curve; tested in HEK293 cells. On the % scale 0 is the no-effect control and ±100 the full control effect; potency means the concentration at half of the fitted maximal effect.
SMILES,Marburg entry,LASV entry inh
C=C[C@@]1(C)CCC=C2C(=O)CCC[C@H]21,?,-27.4%[8.59 µM]
C=C[C@H](CCCCCC)[C@@H]1C[C@H](CCCCCCCCCCC)O[P@](=O)(OC)O1,-33.3%,.
Brc1c(Br)c(Br)c2[nH]cnc2c1Br,-22.0%,8.6%
C[C@@H](ON=C1[C@H]2CCn3c(=O)n(-c4ccccc4)c(=O)n3[C@@H]2[C@H](O)[C@@H]2O[C@H]12)c1cn([C@@H]2COC[C@@H]2O)nn1,35.5%[8.59 µM],-18.6%[8.59 µM]
O=C1NCN(c2ccccc2)C12CCN(CCCOc1ccc(F)cc1)CC2,17.8µM*,15.8µM*
CSCC[C@@H]1NC(=O)[C@@H](NC(=O)[C@H](CCCNC(=N)N)NC(=O)[C@H](CC(C)C)NC(=O)[C@H](CCSC)NC(=O)[C@H](CC(=O)O)NC(=O)[C@H](Cc2ccccc2)NC(=O)[C@@H](N)CC(=O)O)CSSC[C@@H](C(=O)N[C@@H](Cc2c[nH]c3ccccc23)C(=O)N[C@@H](CCC(N)=O)C(=O)N[C@H](C(=O)O)C(C)C)NC(=O)[C@@H]2CCCN2C(=O)[C@H](CCCNC(=N)N)NC(=O)[C@H](Cc2ccc(O)cc2)NC(=O)[C@H](C(C)C)NC(=O)[C@H](CCCNC(=N)N)NC(=O)CNC(=O)[C@H](CC(C)C)NC1=O,7.1%,6.3%
COc1ccccc1C1(O)CCN(CCCn2c3ccccc3c3ccccc32)CC1,3.98µM*,?
CN1CCN(Cc2ccc(-c3cc4ncnc(Nc5ccc(OCc6cccc(F)c6)c(Cl)c5)c4s3)o2)CC1,9.96µM*,?
O=C1[C@@H]2[C@H]3[C@H](O)[C@H](O)CC(=NOC[C@@H](O)COCc4ccco4)[C@@H]3CC[C@H]2C(=O)N1C1CCCCC1,-22.0%[8.59 µM],0.6%[8.59 µM]
CCn1c(-c2nonc2N)nc2c(C#CC(C)(C)O)ncc(OC3CCNCC3)c21,3.97µM*,.
COc1cc(O)c(C(=O)C=Cc2ccccc2)c(O)c1,?,12.3%[8.59 µM]
CC(C)[C@@H](C)/C=C/[C@@H](C)[C@H]1CC[C@H]2/C(=C/C=C3\C[C@@H](O)CC[C@@H]3C)CCC[C@]12C,12.7%,22.4µM*
COc1ccc(S(=O)(=O)N(CCO)c2ccccc2CN(C)CC=Cc2ccc(Cl)cc2)cc1,10µM*,11.2µM*
COCOc1cc(OC)ccc1C(=O)C=Cc1ccc2c(c1)OCO2,?,-30.0%[8.59 µM]
NC12CC3CC(CC(C3)C1)C2,31.6µM*!,1.2%
CN1CCN(C2Cc3ccccc3Sc3ccc(Cl)cc32)CC1 (centres undefined),12.6µM*,?
CCC(=O)N[C@@H]1c2ccccc2C2(CCN(Cc3ccccn3)CC2)[C@H]1OC,9.1%,-3.8%
COC(=O)C1=C(C)N(Cc2ccccc2)C(=NCC(C)C)NC1c1cccc(F)c1 (centres undefined),19.6%[8.59 µM],39.7%[8.59 µM]
CCN(CC)CCNC(C(=O)OCCC(C)C)c1ccccc1 (centres undefined),?,-10.3%
NCCCCCCCCCCNS(=O)(=O)c1cccc2c(Cl)cccc12,9.5%,?
COC(=O)C1=C(C)NC(C)=C(C(=O)O[C@@H]2CCCN(Cc3ccccc3)C2)[C@@H]1c1cccc([N+](=O)[O-])c1,14.1µM*,?
CC(C)NCC(O)COc1ccccc1-n1cccc1 (centres undefined),?,3.9%
CC(=O)O[C@H]1C[C@@H]2CC[C@@H]3[C@H](CC[C@@]4(C)[C@H]3C[C@H]([N+]3(C)CCCCC3)[C@@H]4OC(C)=O)[C@@]2(C)C[C@@H]1N1CCCCC1,26.2%,2.1%
CN(C)CCC1(c2ccc(Cl)cc2)Cc2ccccc2C(=O)O1 (centres undefined),35.5µM*,-14.5%
C[C@@H]1CC[C@H]2C(=O)N(Cc3ccc(Cl)cc3)C[C@@H](O)CN2[C@H]1c1cccc(Br)c1,43.4%[8.59 µM],-9.0%[8.59 µM]
SMILES,Marburg entry,LASV entry inh
CS(=O)(=O)CCNCc1nc(-c2ccc3ncnc(Nc4ccc(F)c(Cl)c4)c3c2)cs1,?,-29.8%
COP(=S)(OC)Oc1ccc([N+](=O)[O-])cc1,11.2µM*,?
NC(Cc1ccccc1)C(=O)O (centres undefined),-5.5%,4.7%
CC(Oc1cc(-n2cnc3ccc(OCC4CCN(C)CC4)cc32)sc1C(N)=O)c1ccccc1C(F)(F)F (centres undefined),1.41µM*,.
COP(=S)(OC)Oc1ccc(S(N)(=O)=O)cc1,-5.0%,-17.8%
CO[C@]1(C)C[C@H]2O[C@]1(C)n1c3ccccc3c3c4c(c5c6ccccc6n2c5c31)C(=O)N(C)C4,-0.3%,-4.9%
COc1ccc2[nH]c3c(c2c1)CCN=C3C,?,5.1%[17.8 µM]
O=S1(=O)N[C@@H](Cc2ccccc2)COc2c(Cl)cccc21,3.8%,7.7%
CNC(=O)c1cncc(C=Cc2c(Cl)cccc2Cl)c1,26.4%,23.9%
CCOc1ccc(C=C2SC(=O)N(CCN)C2=O)cc1,11.2µM*,12.6µM*
C[C@H]1CC[C@@H]2[C@@H](C)[C@H]3[C@H](C[C@H]4[C@@H]5CC=C6CC(O[C@@H]7O[C@H](CO)[C@H](O)[C@H](O[C@@H]8O[C@H](CO)[C@@H](O)[C@H](O)[C@H]8O)[C@H]7O[C@H]7O[C@@H](C)[C@H](O)[C@@H](O)[C@H]7O)CC[C@]6(C)[C@H]5CC[C@]34C)N2C1 (some centres undefined),15.8µM*,31.6µM*
CCC1CC2C=CCS[P@](=O)(O2)O1 (some centres undefined),17.6%,-31.1%
CCc1cc(C(=O)NCC2Cc3cc(C)cc(-c4cc(C(C)=O)ccc4F)c3O2)n(C)n1 (centres undefined),-16.8%,3.9%
O[C@@H]1CN(Cc2cccs2)[C@@H](c2ccccc2)C[C@@H]1n1cc(C2CC2)nn1,-23.9%,-6.5%
COc1cccc([C@@H]2Oc3ccc(OC)cc3C(=O)[C@H]2OC(=O)NCCOc2ccccc2)c1,-10.0%,-3.6%
C[C@@]12C(=O)OC(=O)[C@@]1(C)[C@@H]1CC[C@@H]2O1,3.6%,-13.4%
COc1ccccc1-c1nccc(NCc2cccc(C)c2)n1,12.6µM*,-19.1%
N[C@@]1(C(=O)O)CN[C@@H](C(=O)O)C1,28.2µM*,-4.5%
O=C1NCC2(CCN(CCc3ccccc3)CC2)O1,-10.1%,-8.2%
CC#CCN1c2ccccc2[C@]23CCC(=O)N(CCCOC(C)C)C2=NC(C(=O)OC)=C(C(=O)OC)[C@H]13,-12.3%[8.59 µM],10.6%[8.59 µM]
C=CCOC(=O)N[C@H](C(C(=O)OC)=C(C)NCc1ccccc1)c1ccc2c(c1)OCO2,?,-11.8%[8.59 µM]
COc1ccc2[nH]cc(CCNc3ncncc3-c3ccc(N(C)C)cc3)c2c1,15.8µM*,-18.6%
CC(C)(Cc1c[nH]c2ccccc12)NCC(O)COc1ccccc1C#N (centres undefined),7.94µM*,?
COc1ccc2[nH]cc(CCNc3ncncc3-c3ccccc3CN(C)C)c2c1,?,-14.4%
CCC(=O)OC1(C)C(=O)C=C2C=C(/C=C/COC)OC=C2C1=O (centres undefined),-14.1%,0.1%
CN(Cc1cnc2nc(N)nc(N)c2n1)c1ccc(C(=O)NC(CCC(=O)O)C(=O)O)cc1 (centres undefined),0.282µM*,?
CCCCC1C(=O)N(c2ccccc2)N(c2ccc(O)cc2)C1=O (centres undefined),47.6%[17.8 µM],?
Cc1ccc(CN2C=CCCS2(=O)=O)cc1,4.0%,-9.4%

# Screening results: PubChem, National Center for Advancing Translational Sciences (NCATS)
